High-throughput results (PubChem BioAssay)
Shown is part of a subset that was picked to be rich in hits.
GRP78 ERSR act – qHTS for Inducers of the Endoplasmic Reticulum Stress Response (ERSR) in Human Glioma: qHTS; U87-MG GRP78 promoter luciferase reporter, 16 h; Potency, µM, for inactives: top-dose activation, usual class: activators; hit rate 0.02% among 420,000; AID 602332, 2012; also: series mostly up to about 76 µM; % of control where 0% means no effect; nearly all actives have a fitted effect of over 35% in size
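Stably transfected U87-MG glioma cells carrying a GRP78-based luciferase sensor; 16 h compound incubation. Luminescence end-point read 10 min after Bright-Glo addition at room temperature.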
Sfp inh – qHTS Assay for Inhibitors of Bacillus subtilis Sfp phosphopantetheinyl transferase (PPTase). 4'-phosphopantetheinyl transferase ffp (Bacillus subtilis), Q9F4F7. hit rate 3.5% among 310,000. Biochemical Sfp PPTase activity, qHTS. Potency, µM, inactives show largest response in the series, negative = inhibition, most hits filed as inhibitors;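 also: the enzyme is Sfp with the accession as filed and its product quenches rhodamine fluorescence; 0% = enzyme reaction without inhibitor and -100% = no enzyme wells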
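Reaction rates are the 30-min fluorescence difference (ex 525, em 598 nm) in wells containing 15 nM Sfp, 5 uM rhodamine-CoA and 12.5 uM BHQ-2-YbbR at pH 7.6 with 10 mM MgCl2.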
VDR inhibitor – Inhibitors of the vitamin D receptor (VDR): qHTS; VDR-SRC2-3 peptide fluorescence polarization, 2 h; hit rate 0.93% among 400,000; Potency, µM, for the others: max response, negative = inhibition, most hits filed as inhibitors; also: % is scaled to controls: 0 for no effect and ±100 for the full control effect
Target sequence (P11473 whole entry, looked up): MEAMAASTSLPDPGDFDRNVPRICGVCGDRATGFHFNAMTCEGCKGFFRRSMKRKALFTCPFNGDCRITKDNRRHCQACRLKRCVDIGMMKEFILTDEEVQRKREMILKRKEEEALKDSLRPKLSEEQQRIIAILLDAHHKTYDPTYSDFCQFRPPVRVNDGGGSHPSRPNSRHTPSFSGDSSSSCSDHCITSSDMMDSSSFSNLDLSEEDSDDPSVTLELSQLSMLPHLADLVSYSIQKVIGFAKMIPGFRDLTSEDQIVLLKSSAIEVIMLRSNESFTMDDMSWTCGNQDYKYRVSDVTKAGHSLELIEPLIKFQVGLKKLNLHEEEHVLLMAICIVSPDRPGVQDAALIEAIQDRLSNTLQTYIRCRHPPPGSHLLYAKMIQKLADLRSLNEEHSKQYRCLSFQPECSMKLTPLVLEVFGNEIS
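FP read-out; VDR + SRC2-3 coactivator peptide; 23 nl compound by pintool; 2 h RT incubation; reagents held at 4 deg C, protected from light.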
12-LOX inh – Primary qHTS assay for inhibitors of human arachidonate 12S-lipoxygenase (ALOX12): Round 2; Polyunsaturated fatty acid lipoxygenase ALOX12 (Homo sapiens), P18054; AID 1671190, 2021; hit rate 1.1% among 580,000; Potency, µM (titrated, usually from 108 µM), for the others: at the top dose activity change, negative = inhibition, actives largely listed as inhibitors; purified 12hLO, xylenol orange hydroperoxide absorbance; also: % is scaled to controls: 0 for no effect and ±100 for the full control effect
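Hydroperoxide product was detected by ferrous iron/xylenol orange as the 573 to 405 nm absorbance ratio. Arachidonic acid at 40 uM (final) was turned over for 30 min at room temperature by 150 nM human 12hLO, pH 7.0 Hepes buffer, after 15 min compound preincubation.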
G9a inh – qHTS Assay for Inhibitors of Histone Lysine Methyltransferase G9a | Histone-lysine N-methyltransferase EHMT2 (Homo sapiens), Q96KQ7 | G9a H3K9 monomethylation, AlphaScreen, 2 h | Potency, µM (highest dose often 102 µM), for inactives: at the highest dose activity, negative = inhibition, hits mostly inhibitors | hit rate 8.8% among 350,000 | AID 504332, 2011; also: % is scaled to controls: 0 for no effect and ±100 for the full control effect; nearly all actives have a fitted effect of over 75% in size
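Signal arises when biotinylated H3K9 peptide, once monomethylated, bridges streptavidin donor and antibody-captured acceptor beads. Enzyme at 20 nM was preincubated 15 min with test compounds; peptide 500 nM and SAM 20 uM then reacted for 2 h.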
Numbers without * were called inactive; ! = not active in a repeat; [ ] = dose if it differs, or a comment. Calls follow the shape of the dose curve; as a rule, active = well fitted curve in the direction sought with a large enough effect; inconclusive = small, poorly fitted or top-dose-only effect, or another doubt; inactive = no such curve, though single readings can be large; an effect the other way counts as inactive or inconclusive. Potency is read from the fitted curve at half-maximal effect.

What do the screens show for `O=C(O)c1cc[c]([Hg][Cl])cc1`?
GRP78 ERSR act: -3%; VDR inhibitor: 10µM*; G9a inh: 1µM*!

What do the screens show for `CCOC(=O)c1c(N)n(Cc2ccco2)c2nc3ccccc3nc12`?
GRP78 ERSR act: -4%; Sfp inh: inconclusive; VDR inhibitor: -1%; 12-LOX inh: -12%; G9a inh: 15%[59 µM]

Results for C#C[C@H]1CN2CC[C@H]1C[C@@H]2CNC(=O)c1ccc(N(C)C)cc1 ?
12-LOX inh: 32%[176 µM]

How did Clc1ccc2sc(C3CCNCC3)nc2c1 do in these assays?
GRP78 ERSR act: -3%; Sfp inh: -5%; VDR inhibitor: 3%; 12-LOX inh: inconclusive; G9a inh: 45µM*

How did Cc1nc(-c2ccc(N(C)C)cc2)cc([C@H]2CN3CC[C@H]2C[C@@H]3COC(=O)Nc2ccc(C(C)C)cc2)n1 do in these assays?
12-LOX inh: -30%

What do the screens show for `COc1ccc(CC(=O)N2[C@H]3CC[C@@H]2c2cnc(-c4ccccc4)nc2C3)cc1OC`?
12-LOX inh: 7%

Results for CP(=O)(Nc1ccc(Cl)cc1)c1nc2c(s1)CCCC2 (stereo not drawn) ?
GRP78 ERSR act: -4%; Sfp inh: 3%; VDR inhibitor: -16%; 12-LOX inh: 9%; G9a inh: 40µM*

What do the screens show for `NCCc1cc(O)c(O)cc1O`?
GRP78 ERSR act: -2%; Sfp inh: 63µM*; VDR inhibitor: 89µM*; 12-LOX inh: inconclusive; G9a inh: -143%[2.33 µM]

What do the screens show for `CC(C)(C)c1cc(C=C(C#N)C#N)cc(Br)c1O`?
12-LOX inh: -5%[57.4 µM]

Results for C=Cn1ccnc1P(=S)(c1c(C)nn(-c2ccccc2)c1C)c1nccn1C=C ?
GRP78 ERSR act: -2%; Sfp inh: -3%; VDR inhibitor: 14%; 12-LOX inh: -16%; G9a inh: 50µM*

What do the screens show for `N#C/C(=C\c1ccc(O)cc1)C(=O)O` (tested in a mixture with another compound)?
GRP78 ERSR act: -3%; VDR inhibitor: -12%; 12-LOX inh: -7%

Results for CNC(=O)C1CCN(C(=O)c2cn(Cc3ccccc3)c3ccccc23)CC1 ?
12-LOX inh: 12%

Results for COc1cc2c(cc1OCc1ccccc1)NC(=O)C21CCN(C(=O)C2CCC2)CC1 ?
12-LOX inh: -16%[176 µM]

How did CN(Cc1ccccc1)C(=C(Cl)Cl)/C(=C1/NCCN1Cc1ccc(Cl)nc1)[N+](=O)[O-] do in these assays?
GRP78 ERSR act: -3%; Sfp inh: 10%; VDR inhibitor: 17%; 12-LOX inh: -20%; G9a inh: 50µM*

How did O=C1CC(=O)N(Cc2ccccc2)C(=O)N1 do in these assays?
GRP78 ERSR act: -5%; VDR inhibitor: inconclusive; 12-LOX inh: inconclusive

What do the screens show for `Clc1cccc(CNCCc2ccc3c(c2)OCO3)c1`?
GRP78 ERSR act: 0%; Sfp inh: 0%; VDR inhibitor: -2%; 12-LOX inh: inconclusive; G9a inh: 45µM*

Results for CCn1ccc(C(=O)N2CCC3(CC2)c2nccn2-c2ccccc2CN3CC(C)C)n1 ?
12-LOX inh: 37%

What do the screens show for `Cc1cc(Cc2c(O)[nH]c(=S)[nH]c2=O)ccc1OC(C)C`?
GRP78 ERSR act: -2%; Sfp inh: 56µM*; VDR inhibitor: 79µM*; 12-LOX inh: 20µM*; G9a inh: 8.9µM*

What do the screens show for `Cc1[nH]n(-c2ccccc2)c(=O)c1C(c1cccc([N+](=O)[O-])c1O)c1c(C)[nH]n(-c2ccccc2)c1=O`?
GRP78 ERSR act: -3%; Sfp inh: -5%; VDR inhibitor: inconclusive; 12-LOX inh: 25µM*; G9a inh: 45µM*

How did CN1CCN(C(=O)Cc2nc3ccccc3[nH]2)CC1 do in these assays?
GRP78 ERSR act: 2%; Sfp inh: 1%; VDR inhibitor: 6%; 12-LOX inh: 10%[57.4 µM]; G9a inh: -35%
